“And” between values parts separate entries of the source, which are not always exact repeats. Equal entries are not always repeated. Results filed as inconclusive are left out. Values without a mark were called inactive. The source made the active and inactive calls. Calls come from the whole dose curve; as a rule, active = well fitted curve in the direction sought with a large enough effect; inconclusive = small, poorly fitted or top-dose-only effect, or another doubt; inactive = no such curve, though single readings can be large; an effect the other way counts as inactive or inconclusive.

Among the data in PubChem BioAssay (NCATS) are activation, viability and Potency values, retold here.

The target of test [1] is Cellular tumor antigen p53 (Homo sapiens) (UniProt P04637). The test can be described thus: Primary qHTS for small molecule compounds that upregulate eGFP-tagged delta133p53alpha (in N-terminal) cells. (AID 2060322).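 For activation: cells pre-induced with doxycycline then dosed without doxycycline; series mostly up to about 56 µM; 0% = DMSO vehicle and 100% = reference activator.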 Note: nearly all actives have a fitted effect of over 75% in size. The note with it: NCI-H358 eGFP-delta133p53alpha fluorescence, 24 h; activation: active compounds read high. In a few lines: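 NCI-H358 cells pre-induced 24 h with 10 ng/ml doxycycline for eGFP-delta133p53alpha, plated dox-free and exposed 24 h at 37C to titrated compounds. Fixed, Hoechst-stained; gated GFP peak intensity by laser scanning cytometry, normalized to DMSO (0%) and 57.5 uM 5-azacytidine (100%).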
On the technique in general: qHTS replaces the single test concentration by a dilution series.

Test [2] in a line: BET inhibitor-based combinations targeting novel dependencies in MECOM-rearranged (r) AML: SET-2 cell line (AID 2202231).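 For viability: plate controls were DMSO treated cells for no effect and wells without cells for full effect.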 Note: nearly all actives have a fitted effect of over 35% in size. The note with it: SET-2 AML cells viability, CellTiter-Glo luminescence, 48 h; viability: active compounds read low, concentration not given here. An outline of the steps:
(§1)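 Cells were plated at 500 per well and exposed to an 11-point dose series of each drug for 48 hr. Viability was measured by CellTiter-Glo luminescence, normalized to DMSO and empty-well controls, and summarized as AUC and per-cell-line Z-AUC.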

Test [3] is described as follows: BET inhibitor-based combinations targeting novel dependencies in MECOM-rearranged (r) AML: HNT-34 cell line (AID 2202234). Note: nearly all actives have a fitted effect of over 35% in size. In a few lines: (§2)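 Activity is given as area under the curve and as Z-AUC, mean-centred within each cell line. It comes from 11-point dose curves normalized to DMSO and empty wells. CellTiter-Glo luminescence was read after 48 hr drug exposure of 500 cells/well.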

Test [4] in a line: BET inhibitor-based combinations targeting novel dependencies in MECOM-rearranged (r) AML: UCSD-AML1 cell line (AID 2202235). Note: nearly all actives have a fitted effect of over 40% in size. An outline of the steps:
as §2

Test [5] is described as follows: BET inhibitor-based combinations targeting novel dependencies in MECOM-rearranged (r) AML: AML-191 cell line (AID 2202236; note: nearly all actives have a fitted effect of over 35% in size). An outline of the steps: as §1
Test [6] in a line: BET inhibitor-based combinations targeting novel dependencies in MECOM-rearranged (r) AML: AML-194 cell line (AID 2202237; note: nearly all actives have a fitted effect of over 40% in size). An outline of the steps: as §1
Test [7] can be described thus: BET inhibitor-based combinations targeting novel dependencies in MECOM-rearranged (r) AML: OCI-AML3 cell line (AID 2202232). Note: nearly all actives have a fitted effect of over 35% in size. The note with it: Potency: OCI-AML3 viability. In a few lines:
as §1

A short description of test [8]: BET inhibitor-based combinations targeting novel dependencies in MECOM-rearranged (r) AML: MV-4-11 cell line (AID 2202233). Note: nearly all actives have a fitted effect of over 45% in size. An outline of the steps: as §2
Potency is the fitted concentration of half-maximal effect.

Sequence of Cellular tumor antigen p53 (Homo sapiens) (P04637 whole entry, looked up): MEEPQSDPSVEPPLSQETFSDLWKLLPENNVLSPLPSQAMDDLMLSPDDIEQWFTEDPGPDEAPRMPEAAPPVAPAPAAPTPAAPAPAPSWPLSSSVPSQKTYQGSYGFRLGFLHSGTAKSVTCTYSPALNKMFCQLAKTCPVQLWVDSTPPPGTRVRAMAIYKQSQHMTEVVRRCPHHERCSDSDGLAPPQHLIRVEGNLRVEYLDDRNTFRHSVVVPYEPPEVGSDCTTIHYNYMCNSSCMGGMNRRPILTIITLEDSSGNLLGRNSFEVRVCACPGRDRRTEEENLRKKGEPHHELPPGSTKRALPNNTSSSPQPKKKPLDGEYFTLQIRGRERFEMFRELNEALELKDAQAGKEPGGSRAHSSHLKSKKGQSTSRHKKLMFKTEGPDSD

What is called viability is a read-out of living cells in per cent, often relative to untreated cells. `CCCCC(=O)O[C@]1(C(=O)CO)[C@@H](C)C[C@H]2[C@@H]3CCC4=CC(=O)C=C[C@]4(C)[C@@]3(F)[C@@H](O)C[C@@]21C`: the activation in test [1] is 8.12%. For the same compound, the viability in test [2] is 109%. Moreover, the Potency in test [3] is 14.8 µM (active); in test [5], 0.0132 µM (active). In addition, the Potency result in test [4] was “inactive”.
Take `O=C(O)c1cc(=O)c2c(OCC(O)COc3cccc4oc(C(=O)O)cc(=O)c34)cccc2o1`: the activation in test [1] was 19.8%. Besides, the viability in test [2] was 114%. Besides, the Potency result in test [3], in test [5] and in test [6] was “inactive” throughout.
In the case of `COc1ccc(C[C@@H](C)[C@@H](C)Cc2ccc(OC)c(OC)c2)cc1OC`, in test [1], the activation is 11.5%. In test [2], the Potency was 18.6 µM (active). In addition, the Potency result in test [3], in test [4] and in test [6] was “inactive” each time.
Take `COc1ccc(C(=O)CC(=O)c2ccc(C(C)(C)C)cc2)cc1`: in test [1], the activation is -17.5% and -8.43%. In addition, in test [2], the viability was 107%. The Potency result in test [4] is “inactive”. For the same compound, in test [5], the Potency is 20.9 µM (active).
As for `CCOc1cc(N)c(Cl)cc1C(=O)NCC1CN(Cc2ccc(F)cc2)CCO1` (stereo not given), in test [1], the activation was -2.82% and 4.36%. Besides, the viability in test [2] is 105%. Further, the Potency entry in test [3], in test [4], in test [5] and in test [6] was “inactive” in each case.
Take `COC(=O)C[C@](O)(CCCC(C)(C)O)C(=O)O[C@@H]1C(OC)=C[C@]23CCCN2CCc2cc4c(cc2[C@H]13)OCO4`: in test [1], the activation is -1.17%. In addition, the Potency is 0.148 µM (active) in test [2], 0.0417 µM (active) in test [3], 0.0148 µM (active) in test [4] and 0.059 µM (active) in test [5].
In the case of `CC(=O)OCC(=O)[C@@]12N=C(C)O[C@@H]1C[C@H]1[C@@H]3CCC4=CC(=O)C=C[C@]4(C)[C@H]3[C@@H](O)C[C@@]12C`, in test [1], the activation was -1.69%. Further, the Potency result in test [7], in test [8], in test [3] and in test [4] was “inactive” throughout.
With `NC(=O)c1ccc(-c2nc(-c3ccc4c(c3)OCCO4)c(-c3ccccn3)[nH]2)cc1`, the activation in test [1] was -1.5%. Also, in test [2], the viability is 104%. In addition, in test [6], the Potency entry was “inactive”.
Turning to `Clc1ccc(C(Cn2ccnc2)OCc2ccc(Sc3ccccc3)cc2)c(Cl)c1` (stereo not given), the activation in test [1] is -3.95% and 8.63%. The Potency entry in test [7] is “inactive”. Further, the figures for the Potency in test [8], in test [3] and in test [4] were 14.8 µM (active), 20.9 µM (active) and 20.9 µM (active), respectively.
On to `NC1=N[C@H]2[C@H](CS[C@H]2CCCCC(=O)O)N1`, for which, in test [1], the activation was -4.3%. In addition, the Potency entry in test [7], in test [8] and in test [3] was “inactive” in each case.
Consider `COc1ccc(COc2cc3oc(=O)c4cc(C(C)O)ccc4c3cc2OC)cc1` (stereo not given), for which, in test [1], the activation was 0.91%. For the same compound, the viability in test [2] was 86.4%. Further, in test [5], the Potency was 20.9 µM (active).
Consider `C[C@]12C=CC(=O)C=C1CC[C@@H]1[C@@H]2[C@@H](O)C[C@@]2(C)[C@H]1CC[C@]2(O)C(=O)CO`, for which the activation in test [1] is -4.18%. Also, the Potency entry in test [7], in test [8], in test [3] and in test [4] was “inactive” each time. For the same compound, the Potency in test [5] is 0.372 µM (active); in test [6], 1.18 µM (active).
As for `Cc1ccc(NC(=O)c2cccc(N(C)C)c2)cc1NC(=O)c1ccc(O)cc1`, in test [1], the activation is -4.71%. Further, the viability in test [2] is 90.3%. Besides, the Potency result in test [4], in test [5] and in test [6] was “inactive” in each case.
For `C[C@@H]1C(=O)O[C@H]2CC34[C@H]5C[C@@H](C(C)(C)C)C36[C@H](OC(=O)[C@@H]6O)O[C@@]4(C(=O)O5)[C@]21O` (stereo not given in full), the activation in test [1] was 14%. Further, the Potency entry in test [7] and in test [8] was “inactive” each time.
As for `CN(C)CCN1C(=O)c2cccc3cc(N)cc(c23)C1=O`, the Potency was 34.3 µM (active) in test [1], 14.8 µM (active) in test [2], 10.5 µM (active) in test [3] and 13.2 µM (active) in test [5].
With `CCC[C@H](N[C@@H](C)C(=O)N1[C@@H]2CCCC[C@H]2C[C@H]1C(=O)O)C(=O)OCC`, the activation in test [1] is -22.1%. Also, the Potency entry in test [7], in test [8], in test [3], in test [4] and in test [5] was “inactive” in each case.
Regarding `O=C(Nc1nnc(-c2ccco2)o1)c1cc(-c2ccccc2)nc2ccccc12`, the activation in test [1] was -15%. Moreover, the Potency is 14.8 µM (active) in test [7]; 20.9 µM (active) in test [8]; 10.5 µM (active) in test [3]; 8.33 µM (active) in test [4]; 11.8 µM (active) in test [5].
In the case of `COc1ccc(-c2coc3cc(O)cc(O)c3c2=O)cc1`, in test [1], the activation was 22.8%. Besides, in test [2], the viability was 45.9%. Moreover, the Potency entry in test [4], in test [5] and in test [6] was “inactive” each time.
`O=c1cc(N2CCOCC2)oc2c(-c3cccc4c3sc3ccccc34)cccc12`: the activation in test [1] was 27.5%. In addition, the Potency in test [7] was 8.33 µM (active); in test [8] it was 4.17 µM (active).
As to `Cn1nnc2c(C(N)=O)ncn2c1=O`, the activation in test [1] was 0% and 2.62%. The Potency result in test [7], in test [8] and in test [3] was “inactive” in each case.
As for `N#CC1(c2ccc(NC(=O)c3cccnc3NCc3ccncc3)cc2)CCCC1`, in test [1], the activation was -7.07%. The Potency result in test [7], in test [5] and in test [6] was “inactive” in each case. For the same compound, the Potency in test [8] was 14.8 µM (active).
On to `C[C@]12CCC3c4ccc(O)cc4CCC3C1CCC2=O` (stereo not given in full), for which the activation in test [1] was -0.196%. The Potency entry in test [7] and in test [6] was “inactive” each time. Besides, the Potency in test [4] was 26.3 µM (active).
Consider `OC[C@H](Cc1ccccc1)Nc1nc(Oc2ccc3c(c2)CCC3)nc2c1ncn2Cc1ccc(-c2ccccc2)cc1`, for which the activation in test [1] was -44.8%. Besides, the values for the Potency in test [7], in test [3] and in test [4] were 8.33 µM (active), 7.42 µM (active) and 4.68 µM (active), respectively.
`NC(=O)[C@@H](CCC(F)(F)F)N(Cc1ccc(-c2ncon2)cc1F)S(=O)(=O)c1ccc(Cl)cc1`: the activation in test [1] is 12.6%. The Potency result in test [7], in test [4] and in test [6] was “inactive” in each case.
